D2 ag-1 = agonists of human D2 dopamine receptor (beta-arrestin) | P14416 | DiscoveRx PathHunter D2 beta-arrestin, luminescence, 90 min; 100% = 57 uM dopamine signal | activation, % (test concentration not listed) | 360,000 compounds, 0.084% hits; in the data active means activation above about 40%; inconclusive means between about 15% and that limit
Target sequence (P14416 whole entry, looked up): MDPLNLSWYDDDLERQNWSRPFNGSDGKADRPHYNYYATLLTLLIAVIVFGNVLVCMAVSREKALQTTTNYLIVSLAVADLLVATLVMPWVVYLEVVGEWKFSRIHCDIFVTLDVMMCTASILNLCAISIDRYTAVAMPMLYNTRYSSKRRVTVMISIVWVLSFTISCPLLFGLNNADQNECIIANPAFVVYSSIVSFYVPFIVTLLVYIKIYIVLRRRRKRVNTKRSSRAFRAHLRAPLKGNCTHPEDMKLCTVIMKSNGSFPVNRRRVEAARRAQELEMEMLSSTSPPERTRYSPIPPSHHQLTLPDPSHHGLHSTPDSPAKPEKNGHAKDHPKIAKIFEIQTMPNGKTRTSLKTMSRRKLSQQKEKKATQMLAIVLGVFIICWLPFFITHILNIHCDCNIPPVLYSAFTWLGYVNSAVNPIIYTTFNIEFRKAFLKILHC
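DiscoveRx PathHunter D2 beta-arrestin cells (2,100/well) attached overnight, then compound-stimulated 90 min at 37 C in HBSS/10 mM HEPES/0.1% Tween-20 buffer; beta-galactosidase complementation read by luminescence after 1 h at ambient temperature. Dopamine 57 uM final (EC100) as control.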
Apoferritin bind = binds horse apoferritin like a general anesthetic. P02791. apoferritin/1-aminoanthracene competitive binding, fluorescence. Potency, µM (series often up to 77.5 µM), inactives show at the highest dose activity change, negative = displacement, usual class: inhibitors. 350,000 compounds, 0.074% hits. AID 485281; active means well fitted inhibition curve with a large enough effect; inconclusive means small, poorly fitted or top-dose-only effect; inactive means no such curve, though single readings can be large or run the other way; further: potency means the concentration at half of the fitted maximal effect; on the % scale 0 is the no-effect control and ±100 the full control effect; nearly all actives have a fitted effect of over 20% in size
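Steps: apoferritin (10 uM) was premixed with half-saturated 1-AMA in PBS, compounds were pin-transferred, plates stood 10 min at room temperature, fluorescence was read at 380/535 nm, and curves were fitted with a Hill equation.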
D2 antagonist = D2 dopamine receptor (human) antagonism; HEK293 TREx D2 cells, calcium flux, dopamine EC80; inhibition, % at 10 µM; 340,000 compounds, 2% hits; AID 485344; in the data active means inhibition above about 30%; inactive means below that, where a call was filed; further: 0% is about no effect
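Read-out: kinetic calcium fluorescence (1 cycle/s) in inducible HEK293 T-REx D2 cells after an EC80 dopamine addition that followed 180 s compound preincubation. Loss of the dopamine response indicates antagonism.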
D2 PAM-1 = potentiates the human D2 dopamine receptor allosterically | AID 624464 | potentiation, % (no concentration beside the values) | DiscoveRx D2 beta-arrestin cells, luminescence, 90 min; 100% = 57 uM dopamine signal | 360,000 compounds, 0.23% hits | P14416; in the data active means potentiation above about 50%; inconclusive means mostly about 30% to 49%
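PathHunter beta-arrestin assay in DiscoveRx D2 cells. Compounds were added with an EC20 of dopamine (50 nM final) for 90 min at 37 deg C. Luminescence was read 1 h after detection reagent, with 57 uM dopamine as the EC100 control.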
D2 ag-2 = activates the human D2 dopamine receptor | P14416 | HEK293 T-REx D2 cells, calcium flux agonist mode | activation, % at 2 µM | 340,000 compounds, 0.53% hits | AID 485358;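 active means activation over 3 SD above normal in the single-dose calcium agonist read, cut at about 30% in these data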; further: 0% is about no effect
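HEK293 Trex D2 cells, tetracycline-induced, o/n 30 C 5% CO2; no-wash Ca dye, RT 30–90 min; 10-cycle baseline, 23 nl cpd added, kinetic Ca read 180 s; agonist hits = positive Ca response.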
D2 PAM-2 = positive allosteric modulators of human D2 dopamine receptor; P14416; HEK293 T-REx D2, calcium flux, EC20 dopamine potentiation; potentiation, % at 10 µM; 340,000 compounds, 0.34% hits;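 active means potentiation over 3 SD above the plate norm, cut at about 30% in these data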; further: 0% is about no effect
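Potentiation of an EC20 dopamine calcium response is measured in a force-coupled, tetracycline-inducible Hek293 Trex D2 line. Compound-only kinetic reads over 180 s flag agonists before dopamine addition.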
* = called active by the depositor; ? = inconclusive; . = not tested or not shown; ! = repeats disagree. Rows were chosen to be rich in hits. Some 2.5% of all compounds tested hit in one or more screens of this group.

SMILES | D2 ag-1 | Apoferritin bind | D2 antagonist | D2 PAM-1 | D2 ag-2 | D2 PAM-2
Cn1c(-c2ccc(CN3CCCCC3)o2)nc2ccccc21 | -4.7 | -10.4% | 33.8* | -42.4 | -0.3 | -21.1
COC(=O)c1ccc(Nc2cc(C)nc(-c3ccccc3O)n2)cc1 | -4.9 | -9.7% | 9.5 | 18.0 | 1.3 | 5.2
N#Cc1cccc(C(c2nnnn2C2CCCC2)N2CCC(Cc3ccccc3)CC2)c1 (configuration not stated) | -3.6 | -1.3% | 1.1 | 1.1 | -0.1 | 40.2*
COCCCNc1nnc(Cc2ccc(Cl)cc2)c(=O)[nH]1 | 0.5 | 23.6% | 6.0 | -12.8 | 0.2 | 6.5
O=C(NC(=O)c1cccc(F)c1)Nc1ccc(-c2cc(C(F)(F)F)nn2-c2ccccc2)cc1 | . | 3.3% | . | . | 0.0 | -0.2
N#Cc1ccc(CSc2nnc(NC(=O)C3CC(=O)N(c4ccc5c(c4)OCCO5)C3)s2)cc1 (configuration not stated) | -3.9 | -8.1% | -7.2 | -0.1 | -0.1 | -1.1
COc1ccccc1NC(=O)c1ccc(NC(=O)COC(=O)C2CC2C)cc1 (configuration not stated) | -5.7 | 1.0% | . | -0.4 | . | .
COc1cc(C)c(/C=C(\C#N)C(=O)Nc2ccc(C)cc2)cc1C(C)C | -4.8 | 1.3% | 74.7* | -15.8 | 0.3 | -20.1
OC1CCN(c2c3c(nc4cc(-c5cccc(F)c5)nn24)CCCC3)CC1 | 0.5 | 42.4% | 1.7 | -1.0 | 0.8 | -7.3
O=C(c1ccc2c(c1)OCO2)C1CCCN(C2CCN(CCc3ccccc3)CC2)C1 (configuration not stated) | -1.5 | -13.4% | 69.8* | -11.8 | -0.9 | -27.8
Cc1cnc(CN2CCCC(C(=O)c3ccc4c5c(cccc35)CC4)C2)[nH]1 (configuration not stated) | -3.5 | -10.7% | 7.5 | -16.3 | -1.3 | -32.1
CCN1CCN(CCNC(=O)c2ccc3c(c2)N(Cc2cccc(Cl)c2)C(=O)c2ccccc2S3=O)CC1 (configuration not stated) | -8.9 | -13.8% | 40.3* | -38.1 | 0.1 | -1.2
CN(C)S(=O)(=O)c1cccc(NC(=O)c2ccc(OC(F)(F)F)cc2)c1 | 0.6 | 0.6% | 46.3* | -31.4 | -0.5 | -23.6
O=C1c2ccccc2-c2onc3ccc(NCc4ccco4)c1c23 | ? | ? | 17.6 | 111.7* | 29.9 | 1.4
COc1ccccc1-n1nnnc1SCc1cc2c(cc1Br)OCO2 | -1.7 | 48.7% | -9.3 | -13.6 | 0.2 | 43.5*
N/C(=N\OC(=O)c1ccc([N+](=O)[O-])cc1)c1cccnc1 | 8.9 | -2.2% | -2.6 | 28.6 | -0.3 | 4.7
Cc1nn2c(CN(C(=O)CN3CCOCC3)c3ccccc3)nnc2c2ccccc12 | -0.8 | -11.9% | -0.2 | -8.2 | 0.5 | 14.3
CCC(C)NS(=O)(=O)c1ccc(OCC(=O)NCC2CCCO2)cc1 (configuration not stated) | 0.5 | -6.3% | -1.7 | -1.7 | -2.3 | 34.1*
O=C(COC(=O)Cn1nc(-c2ccccc2)oc1=O)Nc1ccc(F)cc1 | 6.7 | . | 2.8 | 64.7* | -1.0 | 4.2
CC1CCCCN1C(=O)C12CCC(C)(C(=O)C1)C2(C)C (configuration not stated) | -0.9 | -6.8% | . | -0.2 | . | .
O=C(N/N=C/c1cc(Br)ccc1O)c1ccncc1 | 1.4 | -4.6% | 6.7 | -2.5 | 2.8 | 4.9
COc1ccc(C)cc1NC(=O)C(NCC(O)c1ccccc1)c1ccccc1 (configuration not stated) | -2.9 | ? | 33.5* | -7.0 | 0.2 | -14.5
Cc1nc(C)c(C(=O)C2=C(O)C(=O)N(CCN(C)C)C2c2ccccc2)s1 (configuration not stated) | -0.1 | 8.8% | -15.8 | 2.4 | 0.4 | 2.1
COc1ccc(C(C)=O)cc1CS(=O)(=O)CC(=O)O | 2.5 | -0.6% | 16.7 | -2.1 | 0.0 | -5.1
COc1ccc(OC)c(NC(=O)C2(C)CCN2Cc2ccccc2OC(F)F)c1 (configuration not stated) | 108.2* | . | . | 17.6 | . | .
CCNC(=O)OCCC12CC3CC(CC(C3)C1)C2 | 1.8 | ? | -7.4 | -14.6 | -0.1 | 5.0
O=C(CCCCCN1C(=O)CCC1=O)Nc1ncn[nH]1 | 0.2 | 3.0% | 45.4* | -0.1 | 1.7 | .
COc1cc(/C=c2\s/c(=C(/C#N)C(=O)N3CCCC3)n(-c3ccccc3)c2=O)ccc1O | -2.5 | -6.3% | 8.1 | -6.1 | 38.7* | -1.1

Bioassay records (PubChem)
